Results published in PubChem BioAssay AID2685 (National Center for Advancing Translational Sciences (NCATS), 2010).
The whole screen tested about 320,000 compounds, of which about 2,100 (0.66%) were called active. Roughly 53% stayed inconclusive and do not appear here. The call rests on the fitted dose curve; in most records, active means well fitted inhibition curve with a large enough effect in the signal ratio, with a control signal flat (not every such curve was filed as active); inconclusive means small, poorly fitted or top-dose-only effect, or effect the other way, or a change in a side signal; inactive means flat fitted curve, though single readings scatter; the % refers to the signal ratio. This excerpt belongs to a sample that is enriched for actives.

Test: qHTS Assay for Lipid Storage Modulators in Drosophila S3 Cells;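 on cell number change: cells counted by Cell Tracker Red CMTPX staining in the red channel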; on lipid storage change, negative = inhibition: on the % scale 0 is the no-effect control and ±100 the full control effect
Conditions: BODIPY lipid droplet fluorescence, 18-24 h, cells fed with added oleic acid; cell number change: measured here: cell count max response; series mostly up to 46.1 µM; lipid storage change, negative = inhibition: at the top concentration
Procedure, shortened: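 Drosophila S3 cells got compounds at several concentrations plus oleic acid (400 uM solution). Laser-scanning cytometry with 488 nm excitation read lipid droplets at 500-530 nm and cells at 575-640 nm. Percent activity was relative to 20 uM Triacsin C.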
Potency means the concentration at half of the fitted maximal effect.

Structure (SMILES)	lipid storage change, negative = inhibition	cell number change [%]	outcome	Potency
CCCNC(=O)C(Cc1ccccc1)NS(=O)(=O)c1ccc2c(c1)CCC(=O)N2 (centres undefined)	8.28% (inactive)			
N#C/C(=C/c1cccc([N+](=O)[O-])c1)C(=O)Nc1ccccc1O	1.09% (inactive)	0.725		
CC(C)n1cnnc1SCC(=O)Nc1cccc(S(=O)(=O)N(C)c2ccccc2)c1		-11.3	inactive	
CCc1ccccc1NC(=S)N(CCN1CCCCC1)Cc1ccco1	-1.49% (inactive)	5.79		
Cc1c(C)c(C)c(S(=O)(=O)NCCC(=O)N2CCN(Cc3ccc(C#N)cc3)CC2)c(C)c1C		10.7	inactive	
OCCCNc1cc(-c2ccnc(Nc3cccc(Cl)c3)n2)ccn1		-20.1		6.51 µM (active)
CCCCn1c(SCC(=O)N(C)C)nnc1-c1ccncc1	11.4% (inactive)	9.01		
CCN(CC)c1nc2n(c(=O)n1)CCN2CC		14.9		5.17 µM (active)
COc1ccc(OC)c(NC(=O)CN(Cc2ccc(F)cc2)C2CCCCC2)c1		6.76		0.291 µM (active)
COc1ccc(CCNC(=O)COC(=O)c2sc(C)nc2C)cc1	-22.8% (inactive)	13.9		
O=C(CN1C(=O)NC2(CCCC2)C1=O)Nc1cc(Cl)ccc1Oc1ccccc1	23.3% (inactive)	2.01		
CCOC(=O)C1=C(C)NC2=C(C(=O)c3ccccc32)C1c1ccc([N+](=O)[O-])o1 (centres undefined)	0.158% (inactive)	12.6		
COc1cccc(NC(=O)CN(C)C(=O)CSc2nc(C)cc(C)n2)c1	24.9% (inactive)	1.93		
CC(C)Sc1nnc(NC(=O)c2ccc3c(c2)OCO3)s1	-3.82% (inactive)			
CCOC(=O)[C@H]1[C@H]2COc3ccc(Cl)cc3[C@@H]2N2C(=O)c3cc(C)ccc3NC(=O)[C@@]12C				1.64 µM (active)
COCCn1c(-c2ccccc2)nc(=S)c2c1CC(C)(C)OC2			inactive	
CCOc1ncccc1C(=O)OCC(=O)Nc1cc(S(=O)(=O)N(CC)CC)ccc1C	-12% (inactive)	-5.2		
CCn1c(C)[n+](CC)c2ccc(C(=O)N(C)c3ccccc3)cc21	-2.21% (inactive)	19.5		
O=C(NCCN1CCOCC1)c1ccc(CS(=O)c2ccccc2Cl)o1 (centres undefined)		-8.85		4.11 µM (active)
C1CCC(OCCN2CCN(CCOC3CCCCC3)CC2)CC1		6		25.9 µM (active)
O=C(Nc1cc(C(=O)N2CCN(c3ccccc3O)CC2)ccc1Cl)c1cccs1	0.607% (inactive)	5.21		

Structure (SMILES)	lipid storage change, negative = inhibition	cell number change [%]	outcome	Potency
COc1ccc(S(=O)(=O)NNC(=O)C2COc3ccccc3O2)cc1[N+](=O)[O-] (centres undefined)		4.36	inactive	
CC1Cc2ccccc2N1C(=O)CNc1ccccc1N1CCCCC1 (centres undefined)	-0.0673% (inactive)	1.48		
O=C(CCNC(=O)c1ccccc1Cl)Nc1nc2ccccc2s1	6.98% (inactive)	9.97		
Cc1c(N)cccc1-c1nc2ccccc2[nH]1	-2.3% (inactive)	-2.56		
COc1ccc(-n2c(=S)[nH]c3cc(C(=O)Nc4ccc(OC)c(OC)c4)ccc3c2=O)cc1	-2.43% (inactive)	1.06		
Cc1ccnc(NC(=O)c2ccc(N3C(=O)CCC3=O)cc2)c1	-7.96% (inactive)	-2.76		
COc1ccc(-c2c(=O)n(OCc3nc4ccccc4[nH]3)c3ccccc3[n+]2[O-])cc1	6.71% (inactive)	2.91		
CN(C)S(=O)(=O)c1ccc(NC(=O)c2ccc([N+](=O)[O-])cc2)cc1	-4.71% (inactive)	-1.07		
Cc1nnc(NC(=O)CSc2nc3ccccc3o2)s1	-5.01% (inactive)	-14		
COc1ccc(C(=O)CN2CCN(c3ccc(Cl)cc3)CC2)cc1OC	-17.5% (inactive)	16.9		
Cn1cnnc1SCC(=O)N1c2ccccc2-c2c(ssc2=S)C1(C)C	10.2% (inactive)	1.3		
COc1ccc(C2NN=C(c3ccc(C)cc3)S2)cc1 (centres undefined)	2.54% (inactive)	14.2		
COc1cccc(/C=N/NC(N)=S)c1OCc1cccc(Cl)c1		0.0836		8.2 µM (active)
Cc1ccc(S(=O)(=O)NC(C)c2ccccc2)cc1[N+](=O)[O-] (centres undefined)		-16.5	inactive	
COc1ccc(-c2noc(CCC(=O)NCc3cccnc3)n2)cc1OC	27.8% (inactive)	-15.7		
CC(CNC(=O)CCC(=O)N1CCOc2ccccc21)c1ccccc1 (centres undefined)	-12.8% (inactive)	5.19		
CCCC1(C(=O)OCC)NC(c2ccc(O)cc2)C2C(=O)N(c3ccc4c(c3)OCCO4)C(=O)C21 (centres undefined)				18.4 µM (active)
CN(C)c1nc(NCc2ccccc2)nc(N/N=C/c2ccc(Br)cc2)n1	-0.957% (inactive)	-3.42		
Cc1[nH]n(C)c(=O)c1[N+](=O)[O-]	17.8% (inactive)	4.99		
COc1ccc(C(=O)NCC(=O)O)cc1		-3.91		16.4 µM (active)
CC(=O)NCCC(=O)Nc1nc(-c2c[nH]c3ccccc23)cs1		-1.21		14.6 µM (active)

Structure (SMILES)	lipid storage change, negative = inhibition	cell number change [%]	outcome	Potency
O=C(NCC(=O)N1CCN(c2ccccc2)CC1)c1ccco1	11.3% (inactive)	1.29		
Cc1ccc(/C(O)=C2/C(=O)C(=O)N(CCN3CCOCC3)C2c2ccccn2)cc1 (centres undefined)				29.1 µM (active)
O=C(NNC(=O)c1cnccc1C(F)(F)F)c1ccccc1	12.6% (inactive)	8.28		
Cc1onc(-c2ccccc2)c1-c1ccnn1C(=O)NC(C)C	-0.97% (inactive)	15.2		
CCOC(=O)CN1NC2(CCC(C(C)(C)C)CC2)NC1=S (centres undefined)	-2.81% (inactive)	0.162		
CCCN(CCC)Cc1c(C(=O)N/N=C/C(C)=C\c2ccco2)nnn1-c1nonc1N		-11.1		11.6 µM (active)
Cc1noc(C)c1S(=O)(=O)N(CC(=O)O)c1ccc2c(c1)OCO2			inactive	
COc1cc(C(=O)OCC(=O)Nc2cccc(S(=O)(=O)N3CCOCC3)c2)ccc1OCC(C)C	15% (inactive)	0.792		
Cc1oc(C(=O)O)cc1COc1cccc2ccccc12	16.2% (inactive)	16.3		
COc1cc(/C=C/C(=O)Nc2ccc3nc4n(c(=O)c3c2)CCCC4)cc(OC)c1OC	0.128% (inactive)	-7.64		
CC1Cc2ccccc2N1C(=O)CSc1nnc(Cn2nnc3ccccc32)n1C (centres undefined)	-0.751% (inactive)	-16.3		
CC(=O)c1cccc(NC(=O)C2CC(=O)N(Cc3ccccc3)C2)c1 (centres undefined)			inactive	
COc1cc(NC(=O)c2ccco2)c(C(=O)O)cc1OC	9.63% (inactive)	5.35		
COc1ccc(C2(C(=O)NCc3ccccc3Cl)CCOCC2)cc1OC	0.89% (inactive)	-6.59		
CC(NC(=O)CCC(=O)NC(C)C1COc2ccccc2O1)C1COc2ccccc2O1 (centres undefined)	-3.23% (inactive)	-1.04		
CN(C(=O)C1CCOC1)c1nnc(-c2cnccn2)s1 (centres undefined)	-5.36% [at 9.22 µM] (inactive)	10.4		
CC1CCN(C(=O)C2CCN(c3ncnc4c3nc3n4CCCCC3)CC2)CC1		-15		3.66 µM (active)
CC(=O)NCC(=O)N(Cc1ccco1)C1(C(=O)NC2CCCC2)CCCCC1	1.93% (inactive)	17.4		
CCOC(=O)C(N)CSC1CC(=O)N(c2ccc(C(=O)OC)cc2)C1=O (centres undefined)	25.9% (inactive)	8.08		
